Results on 27 compounds are retold here after PubChem BioAssay AID743279 (National Center for Advancing Translational Sciences (NCATS), 2014).

The structures appear in SMILES notation. The campaign covered roughly 360,000 compounds. About 17,000 (4.7%) were called active. About 5% were inconclusive and are not listed. For the sample, actives were picked, then their nearest neighbours and some compounds at random. Unmarked numbers belong to inactive results. Cut-off read from the data, not from the text of the source: active = activity change below about -50%; inconclusive = mostly about -30% to -49%; inactive = weaker than that.
% is set by controls: 0 for no effect and ±100 for the full control effect.

A short description of the test: qHTS for Inhibitors of Inflammasome Signaling: IL-1-beta AlphaLISA Primary Screen. Particulars: THP-1 LPS/ATP IL-1B secretion, 16 h; at 57.5 µM, stronger effect = lower value. The procedure, abridged:
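Secreted IL-1B measured by AlphaLISA bead assay after 16 h compound exposure of THP-1 cells; compounds (final up to 57.5 uM) added 1 h before LPS (250 ng/mL) and ATP (1.25 mM) stimulation; lower signal means less secretion.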
On the technique in general: Quantitative high-throughput screening tests each substance at several concentrations.
As for `CC(C)c1ccc(CC(=O)N2CCC2(C)C(=O)NS(=O)(=O)c2ccc(C(C)(C)C)cc2)cc1` (configuration not stated), the activity change was 19.2%. The result for `CCOC(=O)C1CCN(C(=O)c2ccc3c(=O)n4nc(Nc5ccccc5CC)sc4nc3c2)CC1` reads -8.29%; that for `NS(=O)(=O)c1ccc(CNC(=O)c2cccc(S(=O)(=O)N3CCc4ccccc43)c2)cc1`, -11.1%.

Consider `Cc1ccc(S(=O)(=O)N(C)c2ccc(OCC(=O)NC3=NCCS3)cc2)cc1`, for which the activity change was 23%.

For `COc1cc(Cn2c3ccc(NC(=O)CC(C)c4ccccc4)cc3c(=O)n2C)ccc1F` (configuration not stated), the activity change is -18%. Then `O=C(Nn1c(SCc2ccc([N+](=O)[O-])cc2)nc2ccccc2c1=O)c1ccc(F)cc1`, with -1.43%; and `Cc1ccc(-n2cc(CN(C)Cc3nccn3C)c(-c3cccc(C)c3)n2)cc1`, with -85.3% (active). Then `O=C(/C(=N\O)n1cncn1)c1ccc(Br)cc1Br`, with -12.3%; and `COCCN(C(=O)c1ccco1)c1nnc(-c2ccc(OC)cc2)s1`, with -3.55%; and `COc1ccc(CCNCc2c(-c3ccccc3)n(C)c3ccccc23)cc1`, with -97.2% (active). Take `Cc1ccc(-c2noc(CSc3nnnn3-c3ccccc3)n2)cc1`: the activity change was -64.8% (active). The result for `O=C(NCc1cccc(C(F)(F)F)c1)c1ccc2sc(COCCO)nc2c1` reads 28.9%; that for `CCN(CC)CCN(C(=O)c1cccc([N+](=O)[O-])c1)c1nc2ccc(OC)cc2s1`, -20.4%; that for `C[C@@H]1CN([C@@H](C)CO)C(=O)c2cc(NS(C)(=O)=O)ccc2O[C@@H](C)CCCCO[C@H]1CN(C)C(=O)Nc1ccc2c(c1)OCO2`, -2.98%. `OC(COc1ccccc1)CN1CCN(c2cccc(Cl)c2)CC1` (configuration not stated): the activity change was 14.3%. On to `O=C(Cc1ccccc1)Nc1cccc(NC(=O)c2ccccc2)c1`, for which the activity change was -19.5%. Consider `O=C(Cc1ccc(S(=O)(=O)N2CCOCC2)s1)Nc1ccc(Br)c(C(F)(F)F)c1`, for which the activity change is -61% (active). As for `CCOC(=O)N1C(=O)C[C@](Sc2ccc(C)cc2)(C(=O)OC)[C@H]1c1ccccc1`, the activity change is -13.1%.

Turning to `O=C(Nc1ccc(Sc2ccc(Br)cc2)cc1)c1ccco1`, the activity change was -22.6%. Take `O=C(Nc1ccccc1)c1nnsc1S(=O)(=O)c1ccc(Cl)cc1`: the activity change was -53.3% (active). Regarding `CCc1nc2c(OCCOc3ccccc3)cccn2c1N(C=O)Cc1ccc(OC)cc1`, the activity change was 29.8%.

On to `Cc1cc(=O)n2[nH]c(-c3cccc(Cl)c3)cc2n1`, for which the activity change was 9.73%. The result for `COCCCNC(=O)c1cccc2c(-c3ccc(O)c(OC)c3)coc12` reads 2.52%.

For the compound `CCOn1c(=O)c(=O)n(O)c2ccccc21`, the activity change was 33.6%. Regarding `O=C1CCC(C(=O)N2CCC(O)(c3ccccc3)CC2)CN1CCc1ccccc1` (configuration not stated), the activity change was -11.9%. Take `Cc1ccc(S(=O)(=O)N2C[C@]3(O)C[C@@H]4C(=O)N(c5ccccc5)C(=O)[C@@H]4C[C@]3(OC(=O)NC3CC3)C2)cc1`: the activity change was -19.7%. Regarding `COc1cccc(CNc2nc3nc4c(c(=O)n3[nH]2)CCC4)c1`, the activity change was -4.67%.
